From PubChem BioAssay
TRPV1 ag: human TRPV1 agonism. TRPV1-expressing cells, Fluo-8 calcium influx, agonist mode. activation, % at 8.33 µM. actives 0.19% (n = 320,000); in the data active = activation above about 80%; inconclusive = between about 30% and that limit; also: 0% is about no effect
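TRPV1-expressing cells were cultured overnight at 35.5C and loaded with Fluo-8 calcium dye for 40 to 90 min at room temperature. After a 10 s baseline, compound was added and calcium influx was read kinetically for 3 min (ex 480/em 520 nm).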
Menin MLL FP TR: displaces Texas Red mutant MLL peptide from human menin | Potency, µM (doses to about 61.6 µM), without a hit: top-dose FP activity change, negative = inhibition, usual class: inhibitors | AID 1768 | actives 0.23% (n = 270,000) | Menin + Texas Red MLL mutant peptide, fluorescence polarization | O00255; active = well fitted inhibition curve with a large enough effect in the polarisation, with a control signal flat, not every such curve was filed as active; inconclusive = small, poorly fitted or top-dose-only effect, or effect the other way, or a change in a side signal; inactive = no such curve, though single readings can be large or run the other way; the % refers to the polarisation; also: potency is read from the fitted curve at half-maximal effect; % of control where 0% means no effect
TRPV1 potentiator: human TRPV1 potentiation. potentiation, % at 8.33 µM. TRPV1-expressing cells, Fluo-8 calcium influx, capsaicin EC20 potentiation. actives 0.02% (n = 320,000). AID 540277. Q8NER1; in the data active = potentiation above about 80%; inconclusive = between about 30% and that limit; also: 0% is about no effect
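Cells expressing TRPV1 were dye-loaded with Fluo-8 and read kinetically: 10 s baseline, 3 min after compound (agonist portion), then 2 min after EC20 capsaicin (allosteric enhancer portion). Calcium-bound dye fluorescence at 480/520 nm.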
Menin MLL FP FL: displaces fluorescein MLL peptide from human menin. AID 1766. FP activity change, % at 61.4 µM. 290,000 tested, under 10 active. Fluorescence polarization, fluorescein-MLL peptide displacement from menin; active = well fitted curve in the direction sought with a large enough effect in the polarisation, not every such curve was filed as active; inconclusive = small, poorly fitted or top-dose-only effect, or effect the other way, or a change in a side signal; inactive = no such curve, though single readings can be large or run the other way; the % refers to the polarisation; also: % of control where 0% means no effect
MLL CXXC-DNA inh: blocks binding of human MLL CXXC domain to DNA; MLL-CXXC / FITC-HOXA9 DNA fluorescence polarization; Potency, µM (doses to about 115 µM), for the others: at the top dose activity change, negative = inhibition, usual class: inhibitors; actives 0.037% (n = 290,000); active = well fitted inhibition curve with a large enough effect in the polarisation, with a control signal flat, not every such curve was filed as active; inconclusive = small, poorly fitted or top-dose-only effect, or effect the other way, or a change in a side signal; inactive = no such curve, though single readings can be large or run the other way; the % refers to the polarisation; also: potency is read from the fitted curve at half-maximal effect
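Steps: dispense CXXC domain solution (7 uM) → pin compounds or unlabeled HOX-A9 DNA control → 5 min ambient → add FLSN-HOX-A9 solution (50 nM) → spin → 30 min ambient → fluorescence polarization. Tris pH 7.5/NaCl/DTT/BSA buffer.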
* = called active by the depositor; u = inconclusive; x = not tested or not shown; [ ] = another dose, or the depositor's remark. Sampled rows, rich in hits. Any-hit rate of the full collection: about 0.32%.

SMILES	TRPV1 ag	Menin MLL FP TR	TRPV1 potentiator	Menin MLL FP FL	MLL CXXC-DNA inh
C=CC1=C2C=C(C3CC3)N(Cc3ccco3)C=C2C(=O)C(C)(OC(=O)c2ccco2)C1=O (configuration not stated)	x	2.4%[11.7 µM]	x	0.5[11.7 µM]	x
O=C(N/N=C/c1ccc(F)cc1)c1ccc(-n2cnnn2)cc1	u	x	-29.5	x	x
COC(=O)c1c(Cl)c2n3ccccc3c(C)c(-c3ccccc3)c-2c1C(=O)OC	-5.6	-17.8%	-5.9	u	u
O=C(N1CCOCC1)N1CCN(c2ccccc2F)CC1	83.5*	2.7%	-9.0	3.3	-15.3%
COC1C(OC(=O)/C=C/C=C/C=C/C=C/C(=O)O)CCC2(CO2)C1C1(C)OC1CC=C(C)C (configuration not stated)	x	15.4%	x	7.8	-6.3%
N#CC1(P(=O)(c2ccccc2)c2ccccc2)CCCC1	-4.3	-9.8%	111.1*	0.7	3.0%
O=C(NCCc1ccccc1)c1cccc(Br)n1	x	-9.1%[94.6 µM]	x	-4.8[94.6 µM]	x
CC(C)C1C(=O)N(S(C)(=O)=O)[C@H]2CCN(C(=O)/C=C/CN3CCCCC3)[C@@H]12 (some centres not stated)	x	-1.7%	x	0.3	x
Oc1ccc(Cl)cc1C1=NNC(c2cc(Br)cc3c2OCOC3)C1 (configuration not stated)	-2.2	10µM*	10.0	14.1	4.4%
O=C1CC(N(CCc2ccccc2)C(=S)Nc2ccccc2)C(=O)N1c1ccccc1 (configuration not stated)	u	u	-5.6	-1.8	4.2%
O=C(CN1CCOCC1)Nc1nc(-c2ccccc2)cs1	85.3*	0.9%	-13.1	-4.1	1.0%
CCCCCC(O)c1ccc([C@H]2CCC(=O)[C@@H]2CCCCCCC(=O)O)cc1 (some centres not stated)	x	-8.4%	x	0.4	x
Fc1ccc(CNC(=S)Nc2ccc(Cl)cc2Cl)cc1	87.6*	-6.8%	-19.1	1.3	17.7%
CC(C)OP(=O)(c1ccc(N(C)C)cc1)C(O)c1ccc(N(C)C)cc1 (configuration not stated)	4.4	10µM*	-9.4	2.1	15.0%
CCC(=O)N1CCN(c2nc(-c3ccccc3)c3c(c2C#N)CCCC3)CC1	101.8*	u	-0.6	-1.3	-21.6%
COc1ccc(CCNc2nc(-c3cccnc3)nc3ccccc23)cc1OC	86.0*	0.4%	-18.9	-4.3	-7.3%
CC1C(=O)C(=O)C=CN1C (configuration not stated)	x	12.3%	x	0.0	0.0%
S=C(NCc1ccc(Cl)cc1)Nc1ccc(Cl)cc1Cl	u	u	-3.0	0.9	17.7%
N#Cc1cccc(-c2nccc(-n3ccnc3)n2)c1	x	-4.6%	x	-2.2	x
C[N+]12CCCC[C@@H]1CCC(=C(c1cccs1)c1cccs1)C2 (some centres not stated)	x	1.6%	x	-2.2	3.4%
O=c1oc2c(CN3CCCCC3)c(O)ccc2cc1-c1nc2ccccc2[nH]1	84.6*	u	-33.4	u	u
O=C(N/N=C\c1ccc(F)cc1)c1ccc(F)cc1	81.9*	2.3%	-21.7	0.1	4.6%
O=C1CC(N(CCc2ccccc2)C(=S)Nc2cc(Cl)ccc2Cl)C(=O)N1c1c(Cl)cccc1Cl (configuration not stated)	3.9	10µM*	-1.7	1.0	5.7%
CC(=O)NCCCc1nc2ccccc2n1Cc1cc(C)ccc1C	89.0*	-5.5%	2.3	-6.8	-5.8%
COC(=O)C1=C(C(=O)OC)[C@@H]2N(Cc3ccccc3)c3ccccc3[C@@]23C[C@@H](C(=O)OC)N(S(=O)(=O)c2ccc([N+](=O)[O-])cc2)C3=N1	x	-7.5%[11.7 µM]	x	0.3[11.7 µM]	x
